Several values for one entry are separate records, joined by “and”; a condition that tells them apart may be missing. Equal values may be shown once. In all, about 5,500 compounds went through this assay and about 2,000 (36%) were called active. Roughly 18% stayed inconclusive and do not appear here. Cut-off read from the data, not from the text of the source: active = normalized growth mostly below about 0.91 (no sharp cut-off); inconclusive = no clear call, values can overlap the other calls; inactive = mostly above about 0.92. The list shows a part of the results.
Experiment: chemical genetic growth profiling, strain panel (AID 1159580);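 note: tested at 20 µM; growth read once vehicle control cultures reached saturation at 30 °C; 1 = growth at the plate median or of vehicle wells; lower values mean less growth of the strain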
Conditions: S. cerevisiae deletion strains, growth OD

Measured: normalized growth

CC/C(=C(\c1ccccc1)c1ccc(OCCN(C)C)cc1)c1ccccc1
active: locus YKL009W, strain mrt4, active compounds read low 0.79 | locus YKL160W, strain elf1, active compounds read low 0.13 | locus YKL190W, strain CNB1, active compounds read low 0.045 | locus YKR001C, strain vps1, active compounds read low 0.064 | locus YKR026C, strain gcn3, active compounds read low 0.184 | locus YKR091W, strain srl3, active compounds read low 0.0995 | locus YLL001W, strain dnm1, active compounds read low 0.0862 | locus YLL026W, active compounds read low 0.0741 | locus YLL041C, strain sdh2, active compounds read low 0.115 | locus YLR027C, strain aat2, active compounds read low 0.0818 | locus YLR039C, strain RIC1, active compounds read low 0.0749 | locus YLR058C, strain SHM2, active compounds read low 0.0464 | locus YLR102C, strain apc9, active compounds read low 0.0601 | locus YLR113W, strain HOG1, active compounds read low 0.822 | locus YLR221C, strain rsa3, active compounds read low 0.121 | locus YLR258W, strain gsy2, active compounds read low 0.0791 | locus YLR262C, strain YPT6 (second series), active compounds read low 0.182 | locus YLR262C, strain YPT6, active compounds read low 0.0867 | locus YLR268W, strain sec22, active compounds read low 0.0695 | locus YLR320W, strain mms22, active compounds read low 0.171 | locus YLR330W, strain CHS5, active compounds read low 0.0509 | locus YLR342W, strain FKS1 (second series), active compounds read low 0.0626 | locus YLR342W, strain FKS1, active compounds read low 0.0912 | locus YLR357W, strain rsc2, active compounds read low 0.181 | locus YLR370C, strain arc18, active compounds read low 0.0663 | locus YLR371W, strain rom2, active compounds read low 0.0629 | locus YLR384C, strain iki3, active compounds read low 0.223 | locus YLR418C, strain cdc73, active compounds read low 0.105 | locus YML016C, strain PPZ1, active compounds read low 0.0451 | locus YML032C, strain rad52, active compounds read low 0.0687 | locus YML120C, strain ndi1, active compounds read low 0.114 | locus YML124C, strain tub3, active compounds read low 0.0591 | locus YMR058W, strain fet3, active compounds read low 0.0718 | locus YMR078C, strain ctf18, active compounds read low 0.0689 | locus YMR125W, strain sto1, active compounds read low 0.131 | locus YMR129W, active compounds read low 0.0877 | locus YMR205C, strain PFK2, active compounds read low 0.172 | locus YMR223W, strain ubp8, active compounds read low 0.0676 | locus YMR231W, strain pep5, active compounds read low 0.0689 | locus YMR263W, strain SAP30, active compounds read low 0.0557 | locus YMR307W, strain GAS1, active compounds read low 0.103 and 0.123 | locus YNL067W, strain RPL9B, active compounds read low 0.0484 | locus YNL071W, strain lat1, active compounds read low 0.165 | locus YNL128W, strain TEP1, active compounds read low 0.0645
inactive: locus YKL068W, active compounds read low 1 | locus YKL085W, strain MDH1 (second series), active compounds read low 0.952 | locus YKL085W, strain MDH1, active compounds read low 0.952

— PubChem BioAssay AID1159580 (chemical genetic matrix, 2015)
